In ChEMBL document CHEMBL1961873, “Compounds: GSK PKIS; Assays: Nanosyn kinase panel” (2012) one finds inhibition data, which are given here for 34 compounds.

The target of the first test is Serine/threonine-protein kinase SIK2 (Homo sapiens) (UniProt Q9H0K1). The settings on record: at 1 µM.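 Further: mean inhibition of SNF1LK2 (QIK) kinase activity, from the GSK PKIS screening panel.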
Serine/threonine-protein kinase SIK2 (Homo sapiens), sequence (Q9H0K1 whole entry, looked up): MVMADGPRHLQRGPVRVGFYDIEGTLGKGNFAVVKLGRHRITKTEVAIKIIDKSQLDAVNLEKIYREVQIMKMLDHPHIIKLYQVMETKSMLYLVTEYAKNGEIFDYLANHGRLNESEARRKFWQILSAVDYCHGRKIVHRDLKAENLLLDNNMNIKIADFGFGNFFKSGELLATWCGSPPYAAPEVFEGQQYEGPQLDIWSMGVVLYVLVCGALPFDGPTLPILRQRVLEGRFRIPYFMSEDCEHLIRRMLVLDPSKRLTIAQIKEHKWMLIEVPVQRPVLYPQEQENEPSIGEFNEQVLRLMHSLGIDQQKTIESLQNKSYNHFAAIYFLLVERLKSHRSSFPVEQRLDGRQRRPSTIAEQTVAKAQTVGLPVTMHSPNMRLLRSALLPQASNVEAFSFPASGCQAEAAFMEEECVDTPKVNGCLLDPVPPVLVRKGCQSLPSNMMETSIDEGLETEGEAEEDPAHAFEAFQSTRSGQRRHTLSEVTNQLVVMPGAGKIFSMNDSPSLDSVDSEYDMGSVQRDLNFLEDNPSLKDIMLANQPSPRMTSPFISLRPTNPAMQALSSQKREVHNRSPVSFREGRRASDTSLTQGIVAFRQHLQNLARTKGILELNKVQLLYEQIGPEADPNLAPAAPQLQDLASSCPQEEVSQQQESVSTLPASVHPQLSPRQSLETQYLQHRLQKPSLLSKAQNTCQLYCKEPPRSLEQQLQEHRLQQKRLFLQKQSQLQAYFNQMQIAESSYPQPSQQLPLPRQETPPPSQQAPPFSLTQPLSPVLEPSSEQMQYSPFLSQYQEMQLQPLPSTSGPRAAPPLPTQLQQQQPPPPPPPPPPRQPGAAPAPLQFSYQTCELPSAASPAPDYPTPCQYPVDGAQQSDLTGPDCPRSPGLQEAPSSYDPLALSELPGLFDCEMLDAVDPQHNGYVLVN
`COc1ccc2ncn(-c3cc(O[C@H](C)c4ccccc4Cl)c(C(N)=O)s3)c2c1`: the inhibition is 0.17%.
As for `C#Cc1cccc(Nc2ncnc3ccc(OCCCCNCCS(C)(=O)=O)cc23)c1`, the inhibition stood at 27.5%.
Same read-out and setting: then `NS(=O)(=O)c1ccc(Nc2cc(-c3ccc(O)c(F)c3)n[nH]2)cc1`, with 8.46%; and `C[C@@H](Oc1cc(-n2cnc3ccc(OCC4CCN(C)CC4)cc32)sc1C(N)=O)c1ccccc1Cl`, with 22%.
Same read-out and setting: then `Fc1ccc(-c2ncn(CCCN3CCOCC3)c2-c2ccncc2)cc1`, with 2.48%.
The same measure, in the same setting: then `NS(=O)(=O)c1ccc(N/N=C2\C(=O)Nc3ccc(C(=O)NCCCn4ccnc4)cc32)cc1`, with 12.7%; and `COc1ccc2cc(-c3c(-c4ccncc4)nc(-c4ccc(S(C)(=O)=O)cc4C)n3C)ccc2c1`, with 10.8%.
As to `Clc1ccc(CNc2nccc(-c3cnn4ncccc34)n2)cc1`, the inhibition was found to be 0.45%.
Same read-out and setting: next, `COC(=O)Nc1nc2ccc(Sc3ccc(NC(=O)Nc4cc(C(F)(F)F)ccc4F)cc3)cc2[nH]1`: 0.47%; `Fc1ccc(-c2ncn(C3CCNCC3)c2-c2ccnc(Oc3ccc4c(c3)OCO4)n2)cc1`: 18.5%; `Cc1ccc(C(=O)NC(C)C)cc1-c1ccc(C(=O)NCC2CC2)cc1`: -9.28%.
As to `CCS(=O)(=O)c1ccc(OC)c(Nc2ncc(-c3ccccc3Cl)o2)c1`, the inhibition came to 3.21%.
For `NC(=O)c1cc(-c2ccncc2)cc(-c2ccccc2)c1N`, the inhibition stood at 14.2%.
As to `c1ccc(-c2n[nH]cc2-c2ccnc(-c3ccc(OCCN4CCOCC4)cc3)c2)nc1`, the inhibition was -0.03%.
The same measure, in the same setting: then `Cc1ccc(C(=O)NC2CCC2)cc1-c1ccc(C(=O)NCC2CC2)cc1`, with 0.45%.
Still for that read-out and setting: then `CN(c1ccc(NC(=O)Nc2c(Cl)cccc2Cl)cc1)c1ccnc(Nc2cccc(CS(C)(=O)=O)c2)n1`, with 10.2%; and `CS(=O)(=O)CCNCc1cc(-c2cc3c(Nc4ccc(OCc5cccc(F)c5)c(Cl)c4)ncnc3s2)cs1`, with 0.61%; and `Fc1ccc(-c2c(-c3ccncc3)nc3n2CCS3)cc1`, with 5.89%.
Consider `Cc1ccc(NC(=O)c2ccoc2)cc1-c1ccc(C(=O)NCC2CC2)cc1`, for which the inhibition worked out at 5.33%.
Same read-out and setting: next, `NS(=O)(=O)c1ccc(N/N=C2\C(=O)Nc3ccc(-c4cnco4)cc32)cc1`: 7.34%.
On the same count and under the same terms, then `O=C(Nc1n[nH]c2cc(-c3cc(F)ccc3F)ccc12)C1CC1`, with 21.9%; and `Nc1nccc(-c2c(-c3ccc(F)cc3)ncn2C2CCC(O)CC2)n1` (stereo not drawn), with 28.6%.
On the same count and under the same terms, then `C[C@@H](Oc1cc(-n2cnc3ccc(OC4CCN(C)CC4)cc32)sc1C(N)=O)c1ccccc1Cl`, with 14%.
Consider `CCS(=O)(=O)c1ccc(OC)c(Nc2ncc(-c3cccc(-c4ccccc4F)c3)o2)c1`, for which the inhibition was 6.03%.
In the case of `O=C1Nc2ccc(I)cc2C1=Cc1cc(Br)c(O)c(Br)c1`, the inhibition was 9.04%.
Same read-out and setting: then `COc1cccc(/C=N/Nc2ncnc3c2cnn3-c2cccc(OC)c2)c1`, with 6.63%.
Turning to `COc1cc2ncn(-c3cc(OCc4cccs4)c(C(N)=O)s3)c2cc1OC`, the inhibition turned out to be 24.9%.
The same measure, in the same setting: next, `NC(=O)c1ccc(Oc2nccc(-c3c(-c4ccc(F)cc4)ncn3C3CCNCC3)n2)cc1`: 3.63%.
The same measure, in the same setting: next, `CN(C)CCCNc1nccc(-c2c(-c3ccc(F)cc3)nn3cc(C(F)(F)F)ccc23)n1`: 6.81%; `O=C1NC(=O)C(c2cccc(Cl)c2)=C1Nc1ccc(Cl)c(C(=O)O)c1`: 4.62%; `NC(=O)Cc1ccccc1Oc1nccc(-c2c(-c3ccc(F)cc3)ncn2C2CCNCC2)n1`: -3.54%.
Still for that read-out and setting: next, `Fc1ccc(-c2ncn(C3CCNCC3)c2-c2ccnc(Oc3ccc(F)c(F)c3)n2)cc1`: 8.24%; `O=C(Nc1n[nH]c2cc(-c3ccccc3)ccc12)C1CC1`: 12.8%; `Cc1nnc(-c2ccc(C)c(-c3ccc(C(=O)NCc4ccc(Cl)cc4)cc3)c2)o1`: 11.4%.

A further test deals with T1, Serine/threonine-protein kinase TBK1 (Homo sapiens) (UniProt Q9UHD2).
T1 sequence (whole entry): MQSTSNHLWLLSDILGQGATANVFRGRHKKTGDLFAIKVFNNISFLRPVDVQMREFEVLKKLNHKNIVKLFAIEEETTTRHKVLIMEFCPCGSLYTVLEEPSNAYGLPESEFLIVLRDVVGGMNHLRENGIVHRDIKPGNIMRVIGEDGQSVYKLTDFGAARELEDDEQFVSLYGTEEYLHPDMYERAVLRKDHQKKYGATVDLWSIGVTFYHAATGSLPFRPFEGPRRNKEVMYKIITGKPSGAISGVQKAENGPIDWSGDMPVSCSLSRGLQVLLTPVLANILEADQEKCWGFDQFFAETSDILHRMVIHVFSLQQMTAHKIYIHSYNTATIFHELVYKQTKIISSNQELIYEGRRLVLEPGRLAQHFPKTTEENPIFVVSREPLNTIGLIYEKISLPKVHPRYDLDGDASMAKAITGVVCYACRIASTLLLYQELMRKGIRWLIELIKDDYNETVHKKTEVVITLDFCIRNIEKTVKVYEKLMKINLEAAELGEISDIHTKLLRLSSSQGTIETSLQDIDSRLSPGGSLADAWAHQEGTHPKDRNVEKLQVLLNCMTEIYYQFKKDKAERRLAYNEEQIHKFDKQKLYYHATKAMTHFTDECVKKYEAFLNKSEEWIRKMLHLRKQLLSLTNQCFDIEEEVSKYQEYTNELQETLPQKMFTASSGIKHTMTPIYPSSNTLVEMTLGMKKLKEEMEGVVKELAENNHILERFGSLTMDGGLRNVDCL
Conditions: at 0.1 µM.
Consider `COc1ccc2ncn(-c3cc(O[C@H](C)c4ccccc4Cl)c(C(N)=O)s3)c2c1`, for which the inhibition was 2.41%.
Still for that read-out and setting: then `C#Cc1cccc(Nc2ncnc3ccc(OCCCCNCCS(C)(=O)=O)cc23)c1`, with 1.72%.
Still for that read-out and setting: then `NS(=O)(=O)c1ccc(Nc2cc(-c3ccc(O)c(F)c3)n[nH]2)cc1`, with -1%.
For the compound `C[C@@H](Oc1cc(-n2cnc3ccc(OCC4CCN(C)CC4)cc32)sc1C(N)=O)c1ccccc1Cl`, the inhibition amounted to 4.93%.
Still for that read-out and setting: then `Fc1ccc(-c2ncn(CCCN3CCOCC3)c2-c2ccncc2)cc1`, with 1.21%.
The same measure, in the same setting: next, `NS(=O)(=O)c1ccc(N/N=C2\C(=O)Nc3ccc(C(=O)NCCCn4ccnc4)cc32)cc1`: 3.93%; `COc1ccc2cc(-c3c(-c4ccncc4)nc(-c4ccc(S(C)(=O)=O)cc4C)n3C)ccc2c1`: 2.5%; `Clc1ccc(CNc2nccc(-c3cnn4ncccc34)n2)cc1`: 0.1%.
Still for that read-out and setting: then `COC(=O)Nc1nc2ccc(Sc3ccc(NC(=O)Nc4cc(C(F)(F)F)ccc4F)cc3)cc2[nH]1`, with -0.64%; and `Fc1ccc(-c2ncn(C3CCNCC3)c2-c2ccnc(Oc3ccc4c(c3)OCO4)n2)cc1`, with 2.29%; and `Cc1ccc(C(=O)NC(C)C)cc1-c1ccc(C(=O)NCC2CC2)cc1`, with -1.37%.
Regarding `CCS(=O)(=O)c1ccc(OC)c(Nc2ncc(-c3ccccc3Cl)o2)c1`, the inhibition came out at 1.3%.
Same read-out and setting: next, `NC(=O)c1cc(-c2ccncc2)cc(-c2ccccc2)c1N`: 3.5%; `c1ccc(-c2n[nH]cc2-c2ccnc(-c3ccc(OCCN4CCOCC4)cc3)c2)nc1`: 1.5%.
On the same count and under the same terms, next, `Cc1ccc(C(=O)NC2CCC2)cc1-c1ccc(C(=O)NCC2CC2)cc1`: 1.61%; `CN(c1ccc(NC(=O)Nc2c(Cl)cccc2Cl)cc1)c1ccnc(Nc2cccc(CS(C)(=O)=O)c2)n1`: 3.74%; `CS(=O)(=O)CCNCc1cc(-c2cc3c(Nc4ccc(OCc5cccc(F)c5)c(Cl)c4)ncnc3s2)cs1`: 5.03%.
For `Fc1ccc(-c2c(-c3ccncc3)nc3n2CCS3)cc1`, the inhibition was found to be 0.11%.
On the same count and under the same terms, next, `Cc1ccc(NC(=O)c2ccoc2)cc1-c1ccc(C(=O)NCC2CC2)cc1`: 0.28%; `NS(=O)(=O)c1ccc(N/N=C2\C(=O)Nc3ccc(-c4cnco4)cc32)cc1`: 7.17%; `O=C(Nc1n[nH]c2cc(-c3cc(F)ccc3F)ccc12)C1CC1`: 3.98%.
Same read-out and setting: next, `Nc1nccc(-c2c(-c3ccc(F)cc3)ncn2C2CCC(O)CC2)n1` (stereo not drawn): 5.52%; `C[C@@H](Oc1cc(-n2cnc3ccc(OC4CCN(C)CC4)cc32)sc1C(N)=O)c1ccccc1Cl`: 4.61%; `CCS(=O)(=O)c1ccc(OC)c(Nc2ncc(-c3cccc(-c4ccccc4F)c3)o2)c1`: 0.72%.
The same measure, in the same setting: next, `O=C1Nc2ccc(I)cc2C1=Cc1cc(Br)c(O)c(Br)c1`: 3.66%; `COc1cccc(/C=N/Nc2ncnc3c2cnn3-c2cccc(OC)c2)c1`: 3.28%; `COc1cc2ncn(-c3cc(OCc4cccs4)c(C(N)=O)s3)c2cc1OC`: 3.06%.
Take `NC(=O)c1ccc(Oc2nccc(-c3c(-c4ccc(F)cc4)ncn3C3CCNCC3)n2)cc1`: the inhibition amounted to 3.9%.
As for `CN(C)CCCNc1nccc(-c2c(-c3ccc(F)cc3)nn3cc(C(F)(F)F)ccc23)n1`, the inhibition came to 0.75%.
Turning to `O=C1NC(=O)C(c2cccc(Cl)c2)=C1Nc1ccc(Cl)c(C(=O)O)c1`, the inhibition came to 2.24%.
`NC(=O)Cc1ccccc1Oc1nccc(-c2c(-c3ccc(F)cc3)ncn2C2CCNCC2)n1`: the inhibition is 5.2%.
The same measure, in the same setting: next, `Fc1ccc(-c2ncn(C3CCNCC3)c2-c2ccnc(Oc3ccc(F)c(F)c3)n2)cc1`: 2.13%.
Consider `O=C(Nc1n[nH]c2cc(-c3ccccc3)ccc12)C1CC1`, for which the inhibition stood at 1.84%.
On to `Cc1nnc(-c2ccc(C)c(-c3ccc(C(=O)NCc4ccc(Cl)cc4)cc3)c2)o1`, for which the inhibition is 1.16%.

The term inhibition denotes the relative decrease from the control value, in per cent.
